The panel holds about 79,000 compounds, 15% with a hit somewhere; the sample as a whole holds those more often. Activity calls are given as the source filed them. No stated cut-off is given here; in the data, active means growth inhibition above about 70%; inactive means the rest.
Assay: NCI Yeast Anticancer Drug Screen. Data for the bub3 strain (AID 167)
Settings: S. cerevisiae bub3 mutant strain, at 50.0 µM, stronger effect = higher value
Method in brief: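 Steps: expose the mutant yeast strain to compound; grow alongside vehicle-treated cultures; measure growth; express inhibition against the vehicle cultures.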
With `CCNC(CCCC1CCCCC1)C(=O)O` (stereo not given) the growth inhibition was -18.5% (inactive).
In the case of `O=C(Nc1ccc(Cl)cc1)Nc1nnc2nc(C3(c4nc5nnc(NC(=O)Nc6ccc(Cl)cc6)n5[nH]c4=O)CCCC3=O)c(=O)[nH]n12`, the growth inhibition was 10.9% (inactive).
With `C=C(Br)CN1CCC2(c3ccccc3)C(=O)C([Se]c3ccccc3)CCC12` (stereo not given) the growth inhibition was -1.35% (inactive).
With `O=C(NCCCCNCCCNC(=O)c1ccc([N+](=O)[O-])cc1)c1ccc([N+](=O)[O-])cc1` the growth inhibition was 4.4% (inactive).
With `CCCCN=C(C)CC(=O)CC(=O)c1ccccc1` the growth inhibition was 22.4% (inactive).
For `CCc1cccc(C)c1NC(=O)CCc1nnc2s/c(=C\c3cccc4ccccc34)c(=O)n12`, the growth inhibition was 2.1% (inactive).
In the case of `COC(=O)C(C(=O)C(=O)Nc1ccc(C)cc1)c1nc2ccc([N+](=O)[O-])cc2[nH]c1=O` (stereo not given), the growth inhibition was 22.2% (inactive).
For `CCCCCCC(=O)/C=C/c1ccccc1OC`, the growth inhibition was 2.3% (inactive).
With `Clc1ccc(OCCBr)cc1` the growth inhibition was 3.8% (inactive).
In the case of `NC(CCC(=O)NC(CSCNC(=O)Nc1ccc(Cl)cc1)C(=O)NCC(=O)O)C(=O)O` (stereo not given), the growth inhibition was -3.85% (inactive).
In the case of `C=C1N(C)c2ccccc2C1(C)C`, the growth inhibition was 6.2% (inactive).
For `CCCCC1(N=[N+]=[N-])C(=O)c2cccc3c2N(CCC3)C1=O` (stereo not given), the growth inhibition was 15.6% (inactive).
With `COC(=O)c1ccc(OC(=O)Nc2cccc(C(C)=O)c2)cc1` the growth inhibition was 12.7% (inactive).
With `CCCCCNC(=S)NNC(N)=O` the growth inhibition was 5.25% (inactive).
With `c1ccc2c(c1)ccc1c2c[n+](CCCCCCCC[n+]2cc3c4ccccc4ccc3c3ccccc32)c2ccccc12` the growth inhibition was 83.2% (active).
With `CN(C)/N=N/c1nc2c(c(=O)n(C)c(=O)n2C)n1C` the growth inhibition was -5.4% (inactive).
For `CC1(C)OC2COC(CNS(C)(=O)=O)C2O1` (stereo not given), the growth inhibition was 2.85% (inactive).
In the case of `O=c1c2nn3c(=O)n(-c4ccccc4)c(=O)c3nn2c(=O)n1-c1ccccc1`, the growth inhibition was -24.7% (inactive).
With `O=C(COc1ccc(Cl)c(Cl)c1)Nc1ccc(C(=O)CCl)cc1` the growth inhibition was 42.5% (inactive).
With `CSc1ncc(Br)c(Sc2nccn2C)n1` the growth inhibition was -12% (inactive).
With `N#CCCCN1CCOCC1` the growth inhibition was 0% (inactive).
In the case of `CCOC(=O)NNC(=O)C1CSC(c2ccccc2)N1C(C)=O` (stereo not given), the growth inhibition was 1.85% (inactive).
With `Cc1ccc(S(=O)(=O)ON2C(=O)c3cccc4cc([N+](=O)[O-])cc(c34)C2=O)cc1` the growth inhibition was -12.2% (inactive).
For `COc1ccccc1-n1nnc2c(N)nc(N)nc21`, the growth inhibition was -22.1% (inactive).
In the case of `N[C@@H](C[C@H]1CCC(=O)[C@@H]2O[C@H]12)C(=O)O`, the growth inhibition was 13.2% (inactive).
In the case of `Cc1c(O)c2ccc3ccccc3c2oc1=O`, the growth inhibition was -47.4% (inactive).
In the case of `Cc1cccc(C(=O)c2ccccc2)c1C(=O)O`, the growth inhibition was -9.25% (inactive).
For `Fc1cccc(Cl)c1CSc1n[nH]c(C(F)(F)F)n1`, the growth inhibition was 11.1% (inactive).
With `O=C(c1ccccc1)N1C(=S)N=C(Nc2ccccc2)C1=Nc1ccccc1` the growth inhibition was -20.9% (inactive).
With `COc1ccc(C2(C(OC)OC)NC(=O)N(Cc3ccccc3)C2=O)cc1` (stereo not given) the growth inhibition was -11.8% (inactive).
For `CC(C)(CCc1nc2ccccc2[nH]1)C(=O)O`, the growth inhibition was 1.05% (inactive).
In the case of `Nc1ccc(NC(=S)Nc2ccccc2)cc1`, the growth inhibition was -7.05% (inactive).
In the case of `COc1ccc(/C=C2\N=C(c3cc(OC)c(OC)c(OC)c3)OC2=O)cc1`, the growth inhibition was 22.1% (inactive).
For `CC(C)(C)OC(=O)C(C1NC(C(=O)O)C(C)(C)S1)N1C(=O)c2ccccc2C1=O` (stereo not given), the growth inhibition was -56.4% (inactive).
For `O=C(N/N=C/c1ccccc1[O-])c1ccccc1O.O=C(N/N=C/c1ccccc1[O-])c1ccccc1O.[Fe+2]`, the growth inhibition was -19.6% (inactive).
For `Cc1ccc(NCC(=O)N2CC(=O)Nc3ccccc32)cc1`, the growth inhibition was -23.2% (inactive).
With `O=C(Oc1c(Cl)cc([N+](=O)[O-])cc1[N+](=O)[O-])Sc1ccccc1` the growth inhibition was 99.5% (active).
For `COC(=O)c1ccccc1OC(C)=O`, the growth inhibition was 1.5% (inactive).
With `O=[N+]([O-])c1cc(Br)c(F)cc1F` the growth inhibition was -2.55% (inactive).
In the case of `COc1cc(C(=O)Nc2cccc3ccccc23)c(Br)c(OC)c1OC`, the growth inhibition was 53.5% (inactive).

Assay: NCI Yeast Anticancer Drug Screen. Data for the mlh1 rad18 strain (AID 175)
Settings: S. cerevisiae mlh1 rad18 strain growth inhibition; at 50.0 µM; stronger effect = higher value
Method in brief: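 In this whole-cell yeast screen, a strain with altered DNA damage repair is challenged with compound, and its growth is measured against matched vehicle-treated controls.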
With `CCNC(CCCC1CCCCC1)C(=O)O` (stereo not given) the growth inhibition was 4.7% (inactive).
For `O=C(Nc1ccc(Cl)cc1)Nc1nnc2nc(C3(c4nc5nnc(NC(=O)Nc6ccc(Cl)cc6)n5[nH]c4=O)CCCC3=O)c(=O)[nH]n12`, the growth inhibition was -2.75% (inactive).
For `C=C(Br)CN1CCC2(c3ccccc3)C(=O)C([Se]c3ccccc3)CCC12` (stereo not given), the growth inhibition was -0.95% (inactive).
In the case of `O=C(NCCCCNCCCNC(=O)c1ccc([N+](=O)[O-])cc1)c1ccc([N+](=O)[O-])cc1`, the growth inhibition was -11.4% (inactive).
With `CCCCN=C(C)CC(=O)CC(=O)c1ccccc1` the growth inhibition was 33.9% (inactive).
For `CCc1cccc(C)c1NC(=O)CCc1nnc2s/c(=C\c3cccc4ccccc34)c(=O)n12`, the growth inhibition was 33.2% (inactive).
In the case of `COC(=O)C(C(=O)C(=O)Nc1ccc(C)cc1)c1nc2ccc([N+](=O)[O-])cc2[nH]c1=O` (stereo not given), the growth inhibition was 4.6% (inactive).
With `CCCCCCC(=O)/C=C/c1ccccc1OC` the growth inhibition was -14.1% (inactive).
With `Clc1ccc(OCCBr)cc1` the growth inhibition was 25.6% (inactive).
In the case of `NC(CCC(=O)NC(CSCNC(=O)Nc1ccc(Cl)cc1)C(=O)NCC(=O)O)C(=O)O` (stereo not given), the growth inhibition was 15.9% (inactive).
With `C=C1N(C)c2ccccc2C1(C)C` the growth inhibition was 17.3% (inactive).
With `CCCCC1(N=[N+]=[N-])C(=O)c2cccc3c2N(CCC3)C1=O` (stereo not given) the growth inhibition was 61.5% (inactive).
In the case of `COC(=O)c1ccc(OC(=O)Nc2cccc(C(C)=O)c2)cc1`, the growth inhibition was 34.8% (inactive).
With `CCCCCNC(=S)NNC(N)=O` the growth inhibition was -0.75% (inactive).
With `c1ccc2c(c1)ccc1c2c[n+](CCCCCCCC[n+]2cc3c4ccccc4ccc3c3ccccc32)c2ccccc12` the growth inhibition was 90.5% (active).
In the case of `CN(C)/N=N/c1nc2c(c(=O)n(C)c(=O)n2C)n1C`, the growth inhibition was 15.7% (inactive).
In the case of `CC1(C)OC2COC(CNS(C)(=O)=O)C2O1` (stereo not given), the growth inhibition was 28.4% (inactive).
For `O=c1c2nn3c(=O)n(-c4ccccc4)c(=O)c3nn2c(=O)n1-c1ccccc1`, the growth inhibition was -3.05% (inactive).
With `O=C(COc1ccc(Cl)c(Cl)c1)Nc1ccc(C(=O)CCl)cc1` the growth inhibition was 9.3% (inactive).
With `CSc1ncc(Br)c(Sc2nccn2C)n1` the growth inhibition was 2.85% (inactive).
In the case of `N#CCCCN1CCOCC1`, the growth inhibition was 3.6% (inactive).
With `CCOC(=O)NNC(=O)C1CSC(c2ccccc2)N1C(C)=O` (stereo not given) the growth inhibition was -22.3% (inactive).
In the case of `Cc1ccc(S(=O)(=O)ON2C(=O)c3cccc4cc([N+](=O)[O-])cc(c34)C2=O)cc1`, the growth inhibition was 8.65% (inactive).
With `COc1ccccc1-n1nnc2c(N)nc(N)nc21` the growth inhibition was -9.25% (inactive).
With `N[C@@H](C[C@H]1CCC(=O)[C@@H]2O[C@H]12)C(=O)O` the growth inhibition was -10.9% (inactive).
For `Cc1c(O)c2ccc3ccccc3c2oc1=O`, the growth inhibition was -6.4% (inactive).
In the case of `Cc1cccc(C(=O)c2ccccc2)c1C(=O)O`, the growth inhibition was 2.15% (inactive).
In the case of `Fc1cccc(Cl)c1CSc1n[nH]c(C(F)(F)F)n1`, the growth inhibition was 2.45% (inactive).
In the case of `O=C(c1ccccc1)N1C(=S)N=C(Nc2ccccc2)C1=Nc1ccccc1`, the growth inhibition was -35.9% (inactive).
With `COc1ccc(C2(C(OC)OC)NC(=O)N(Cc3ccccc3)C2=O)cc1` (stereo not given) the growth inhibition was -10.3% (inactive).
In the case of `CC(C)(CCc1nc2ccccc2[nH]1)C(=O)O`, the growth inhibition was -3.85% (inactive).
In the case of `Nc1ccc(NC(=S)Nc2ccccc2)cc1`, the growth inhibition was -12.7% (inactive).
For `COc1ccc(/C=C2\N=C(c3cc(OC)c(OC)c(OC)c3)OC2=O)cc1`, the growth inhibition was 7.5% (inactive).
With `CC(C)(C)OC(=O)C(C1NC(C(=O)O)C(C)(C)S1)N1C(=O)c2ccccc2C1=O` (stereo not given) the growth inhibition was -17.4% (inactive).
For `O=C(N/N=C/c1ccccc1[O-])c1ccccc1O.O=C(N/N=C/c1ccccc1[O-])c1ccccc1O.[Fe+2]`, the growth inhibition was 9.5% (inactive).
With `Cc1ccc(NCC(=O)N2CC(=O)Nc3ccccc32)cc1` the growth inhibition was -15.8% (inactive).
In the case of `O=C(Oc1c(Cl)cc([N+](=O)[O-])cc1[N+](=O)[O-])Sc1ccccc1`, the growth inhibition was 99.5% (active).
In the case of `COC(=O)c1ccccc1OC(C)=O`, the growth inhibition was -10.7% (inactive).
With `O=[N+]([O-])c1cc(Br)c(F)cc1F` the growth inhibition was 31.1% (inactive).
For `COc1cc(C(=O)Nc2cccc3ccccc23)c(Br)c(OC)c1OC`, the growth inhibition was 32.7% (inactive).
